Test results taken from PubChem BioAssay AID686979 (National Center for Advancing Translational Sciences (NCATS), 2013).
About 50,000 (12%) of roughly 420,000 compounds were called active. Another 26% or so got no clear call; they are omitted. Calls follow the shape of the dose curve; as a rule, active = well fitted inhibition curve with a large enough effect; inconclusive = small, poorly fitted or top-dose-only effect; inactive = flat fitted curve, though single readings scatter. This excerpt belongs to a sample that is enriched for actives.

Assay: qHTS for Inhibitors of human tyrosyl-DNA phosphodiesterase 1 (TDP1): qHTS in cells in presence of CPT; also: nearly all actives have a fitted effect of over 55% in size
Conditions: chicken DT40 Tdp1-/-;hTDP1 cells + 20 nM CPT, ATP luminescence, 48 h; series mostly up to 46.2 µM; activity change, negative = growth inhibition: at the top concentration
Procedure, shortened: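 Chicken DT40 Tdp1-/- cells stably complemented with human TDP1 were seeded at 400 cells/well in medium containing 20 nM camptothecin, exposed to pin-transferred compounds, and grown at 37 °C for at least 48 hr. Viability was read as ATP luminescence.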
% is scaled to controls: 0 for no effect and ±100 for the full control effect; potency is read from the fitted curve at half-maximal effect.

| Compound | Potency | activity change, negative = growth inhibition |
| --- | --- | --- |
| Cc1nnc(-c2ccc(Oc3ccc(C)c(C)c3)c([N+](=O)[O-])c2)o1 | 16.4 µM (active) | – |
| COc1ccccc1C1CN(Cc2ccccc2O)Cc2ccccc2O1 (stereo unspecified) | – | -2.83% [at 9.04 µM] (inactive) |
| COc1ccc(/C=C2\N=C3CCCN3C2=O)cc1 | inactive | – |
| O=C1C2C3C=CC(C3)C2C(=O)N1c1ccc(S(=O)(=O)Nc2nccs2)cc1 (stereo unspecified) | – | -8.65% (inactive) |
| CCN(CC)CCCNC(=O)Cn1cnc2sc(C)c(S(=O)(=O)N3CCN(c4ncccn4)CC3)c2c1=O | – | -1.95% (inactive) |
| C[C@H]1CN([C@@H](C)CO)C(=O)c2cc(-c3cccc(F)c3)cnc2O[C@@H]1CN(C)S(C)(=O)=O | – | 4.29% (inactive) |
| CCn1c(=O)cc(O)c2ccccc21 | – | 2.66% (inactive) |
| O=C(O)Cn1c(Cc2ccccc2)nc2ccccc21 | – | 32.8% (inactive) |
| COc1ccc(C(=O)n2nc(C)c(Br)c2C)cc1OC | – | -17.2% (inactive) |
| O=C(c1ccc(F)cc1)N1CCC(n2nnc3ccccc32)CC1 | – | 1.92% (inactive) |
| CCC(CO)Oc1cc(NC(=O)c2ccc(Cl)cc2)c2ncn(C(C)C)c2c1 (stereo unspecified) | – | -5.07% (inactive) |
| C/C(=N/NS(=O)(=O)c1ccccc1)c1ccc(NC(=O)C(F)(F)F)cc1 | – | -2.7% (inactive) |
| COc1ccc(C(=O)CN2C(=O)NC(C)(c3ccc(C)cc3)C2=O)cc1OC (stereo unspecified) | – | -22.9% (inactive) |
| COc1ccc2oc(=N)c(C(=O)Nc3ccc(Br)cc3)cc2c1 | – | 2.51% (inactive) |
| CNc1nc(Nc2ccc(C)c(Cl)c2)nc(N)c1[N+](=O)[O-] | – | 0.15% (inactive) |
| CCC(CO)Oc1cc(NC(=O)c2cccc(F)c2)c2ncn(C(C)C)c2c1 (stereo unspecified) | – | -26.9% (inactive) |
| COc1cc(C(=O)NCC(c2ccc(Cl)cc2)N2CCOCC2)cc(OC)c1OC (stereo unspecified) | 16.4 µM (active) | – |
| CCCCn1c(N)c(N(Cc2ccccc2OC)C(=O)COc2cc(C)ccc2Cl)c(=O)[nH]c1=O | – | 0.516% (inactive) |
| O=C(Nc1cccc2c1CCCC2)c1ccc(F)cc1 | – | -20.1% (inactive) |
| COc1cc(C)c(CN2CCc3nnc(C(C)NC(=O)c4cccnc4)n3CC2)cc1C (stereo unspecified) | – | -20.5% (inactive) |
| O=C(N/N=C/c1ccc(Br)o1)c1cncc(Br)c1 | – | -1.47% (inactive) |
| Cc1cccc(C(=O)Nc2ccc(-c3nc4ccccc4s3)c(C)c2)c1 | – | -22.1% (inactive) |
| O=C(Nc1cccc(F)c1)c1coc(=O)c(Br)c1 | 1.3 µM (active) | – |
| CCc1ccccc1N1C(=O)CN(S(=O)(=O)CC)CC1(C)C(=O)NC1CCCCC1 (stereo unspecified) | – | -16.5% (inactive) |
| CCOc1ccc(CNC(=O)c2ccc3c(c2)nnn3C2CCCC2)cc1 | – | -29.4% (inactive) |
| CC1CCN(C(=O)Cn2c(=O)n(-c3ccc(Cl)cc3)c(=O)c3c4c(sc32)CCC4)CC1 | – | 0.402% (inactive) |

| Compound | Potency | activity change, negative = growth inhibition |
| --- | --- | --- |
| CCCCCCN1C[C@@H](O)[C@H](n2cc(COC(=O)c3ccccc3)nn2)C[C@@H]1c1ccc(Cl)cc1 | – | -19.1% (inactive) |
| COc1ccc(/C(C)=N/NC(=O)c2ccc3nc[nH]c3c2)cc1 | – | -3.72% (inactive) |
| Cn1nccc1NC(=O)Nc1ccc(OC(F)(F)F)cc1 | – | -27.1% (inactive) |
| O=C(Nc1ccc(OC(F)(F)F)cc1)c1ccc2c(c1)no[n+]2[O-] | 4.11 µM (active) | – |
| CC(C)S(=O)(=O)c1oc(-c2ccc(F)cc2)nc1S(=O)(=O)c1ccc(F)cc1 | 0.291 µM (active) | – |
| CC(C(=O)N1CCN(c2ccccc2F)CC1)c1ccc([N+](=O)[O-])cc1 (stereo unspecified) | – | -25.5% (inactive) |
| CC1(C(=O)O)CCC(C(=O)Nc2ccc(Cl)c(Cl)c2)C1(C)C (stereo unspecified) | – | 13.4% (inactive) |
| O=C1NC(=O)C(c2ccc(Cl)cc2)N1 (stereo unspecified) | – | -9.04% (inactive) |
| COc1ccc(Cc2nc3ccc(C(=O)NCc4ccccc4Cl)cc3o2)cc1 | 16.4 µM (active) | – |
| Nc1cc(N2CCCCCC2)c2nonc2c1[N+](=O)[O-] | – | 3.78% (inactive) |
| CC1CN(C(=O)c2ccccc2NS(=O)(=O)c2cccc([N+](=O)[O-])c2)CC(C)O1 (stereo unspecified) | – | -3.65% (inactive) |
| CCc1cc2cc(OC)ccc2nc1SCC(=O)Nc1cc(OC)c(OC)cc1C(=O)O | – | -17.5% (inactive) |
| O=C(c1ccccc1F)N(Cc1ccccc1)Cc1ccccc1 | 8.2 µM (active) | – |
| Cc1cc(NC(=O)CSC2=NS(=O)(=O)c3cc(Cl)ccc3N2)no1 | – | 18.3% (inactive) |
| CCOC(=O)c1cnc(-n2nc(C)cc2C)nc1Nc1cccc(C(C)=O)c1 | 16.4 µM (active) | – |
| COc1ccccc1CNC(=O)CCn1c(=O)c2ccccc2n(CC(=O)Nc2ccc(Br)cc2F)c1=O | 23.1 µM (active) | – |
| COc1ccc(CNC(=O)CN(Cc2ccccc2Cl)C(=O)c2csnn2)cc1 | – | 12.5% (inactive) |
| COC[C@@H]1NS(=O)(=O)c2ccc(Br)cc2O[C@H]1c1ccccc1 | – | -25.1% (inactive) |
| CC(OC(=O)CNC(=O)c1ccco1)C(=O)Nc1ccc(Cl)cn1 (stereo unspecified) | – | 3.92% (inactive) |
| Cc1ccc(-n2c(C)cc(C(=O)CN3C(=O)C(=O)N(C4CCCC4)C3=O)c2C)cc1 | 20.6 µM (active) | – |
| CCNS(=O)(=O)c1ccc(CCC(=O)N2CCN(c3cc(Cl)ccc3C)CC2)cc1 | 13 µM (active) | – |
| CCNc1nc(-c2cc3ccccc3o2)cs1 | – | 6.56% (inactive) |
| CCN(CC)CCN(C(=O)c1cc(Cl)sc1Cl)c1nc2cc3c(cc2s1)OCO3 | – | -22.6% (inactive) |
| O=C(N/N=C/c1ccccn1)c1ccc(S(=O)(=O)N2CCCCCC2)cc1 | – | -12.5% (inactive) |
| CCSc1ncc(Cl)c(C(=O)Nc2c(C(=O)c3ccccc3)oc3ccccc23)n1 | – | 0.0067% (inactive) |
| COc1ccc(OCCCn2c(C)nc3cc(C)c(C)cc32)cc1 | 11.6 µM (active) | – |

| Compound | Potency | activity change, negative = growth inhibition |
| --- | --- | --- |
| O=C(O)CC/C(=N\NC(=O)c1ccc(F)cc1)c1ccc(Br)cc1 | – | 4.87% (inactive) |
| Cc1cc(C(=O)N/N=C/c2ccccc2[N+](=O)[O-])c(C)o1 | – | -1.02% (inactive) |
| COc1ccccc1NC(=O)[C@H](COCc1ccccc1)NC(=O)OC(C)(C)C | 23.1 µM (active) | – |
| COCC(C)NS(=O)(=O)c1ccc(N2CCCCS2(=O)=O)cc1 (stereo unspecified) | – | -29.7% (inactive) |
| CC1CCCC(C)N1C(=O)CSc1nnnn1C1CCCC1 (stereo unspecified) | – | -3.92% (inactive) |
| Cc1c(NC(=O)COC(=O)/C=C/c2cccc(F)c2)c(=O)n(-c2ccccc2)n1C | – | -21.7% (inactive) |
| O=C(NN1C(=O)C2C(C1=O)C1C=CC2C12CC2)c1ccccc1Cl (stereo unspecified) | – | -7.88% (inactive) |
| Nc1nc(NC(=O)/C=C/c2ccc(F)cc2)nn1-c1ccccc1 | – | -18.1% (inactive) |
| COc1ccccc1C(=O)Nc1ccnn1C1CCN(Cc2cnn(C)c2)CC1 | – | 6.7% (inactive) |
| Cc1cccc(NC(=O)COC(=O)CCc2ccccc2)c1C | – | -6.21% (inactive) |
| Cc1cc(/C=C2\SC(=Nc3ccc(N4CCOCC4)cc3)N(C)C2=O)c(C)n1-c1cccnc1 | – | -7.74% (inactive) |
| c1ccc(-c2noc(-c3cccs3)n2)nc1 | 8.2 µM (active) | – |
| CCc1ccc(NC(=O)CN2C(=O)COc3ccc(S(=O)(=O)N4CCCC4)cc32)cc1 | – | -26.2% (inactive) |
| O=c1[nH]c(CSc2ncc(-c3ccc(F)cc3)n2Cc2ccco2)nc2ccccc12 | 18.4 µM (active) | – |
| CSc1ccccc1NC(=O)CN(C)CC(=O)Nc1cccc(Br)c1 | – | -15.4% (inactive) |
| O=C1/C(=C\c2ccc([N+](=O)[O-])cc2)CS(=O)(=O)C/C1=C/c1ccc([N+](=O)[O-])cc1 | 0.0259 µM (active) | – |
| CCOC(=O)CCCN1CC(O)=C(c2nc3ccccc3s2)C1=N | – | -18.1% (inactive) |
| O=C(OCC(=O)N1CCc2ccccc21)c1ccc([N+](=O)[O-])cc1 | 20.6 µM (active) | – |
| COc1cccc(C(O)Cc2nc3ccccc3n2C)c1OC (stereo unspecified) | – | 11.4% (inactive) |
| COC(=O)c1ccc(C)c(NC(=O)C2CC(=O)N(C3CCCC(C)C3C)C2)c1 (stereo unspecified) | – | -28.8% (inactive) |
| C/C=C1\C2C=C(C)CC1(N)c1ccc(=O)[nH]c1C2 (stereo unspecified) | – | -4.72% [at 92.5 µM] (inactive) |
| C#CCNC(=O)C[C@@H]1C[C@@]2(C(=O)OCC)CCCC=C2N(Cc2ccco2)C1=O | – | -5.49% (inactive) |
| COc1ccc(OC)c(C(=O)c2ccc(Cl)cc2)c1 | – | 2.77% (inactive) |
| COc1ccc(C(=O)COC(=O)CN2C(=O)C3CC=CCC3C2=O)c(OC)c1 (stereo unspecified) | – | -12.9% (inactive) |
| COc1ccc(S(=O)(=O)n2nc(C)c(S(=O)(=O)N3CCOCC3)c2C)cc1 | – | -1.57% (inactive) |
| O=C(CN1C(=O)/C(=C\c2ccc(C(F)(F)F)cc2)Sc2ccccc21)NCc1ccco1 | 18.4 µM (active) | – |

| Compound | Potency | activity change, negative = growth inhibition |
| --- | --- | --- |
| COCCCn1c(C(=O)NC2CCCCC2)cc2c(=O)n3cccc(C)c3nc21 | 18.4 µM (active) | – |
| CS(=O)(=O)c1ccc(Cl)c(NC(=O)COC(=O)c2ncc(Cl)c(Cl)c2Cl)c1 | – | 0.632% (inactive) |
| CSc1nnc(CNC(=O)c2ccccc2)n1-c1ccc(F)cc1 | – | -0.846% (inactive) |
| Cc1ccc(C(=O)OCC(=O)N2CC(C)CC(C)C2)cc1S(=O)(=O)N1CCCCC1 (stereo unspecified) | – | -15.4% (inactive) |
| COCCCn1c(SCC(=O)NC2CCCC2)nnc1-c1ccccc1 | – | 1.09% (inactive) |
| O=C(CSc1nnc(-c2ccncc2)o1)Nc1cccc(Cl)c1 | – | 0.739% (inactive) |
| CCCCN1C(=O)CCC(C(=O)O)C1c1ccc(OC)cc1 (stereo unspecified) | – | -25.7% (inactive) |
| CC(C)CNC(=S)NNC(=O)c1ccccc1OC(F)F | – | 3.45% (inactive) |
| O=C(c1cc2cc(F)ccc2[nH]1)N1CCN(c2ccc(F)cc2)CC1 | – | -15% (inactive) |
| Cc1cccnc1NC(=O)CSc1nnc(COc2ccc(C(C)C)cc2)n1C | – | -14% (inactive) |
| CC(=O)c1cccc(NC(=O)C2COc3ccccc3O2)c1 (stereo unspecified) | – | -5.65% (inactive) |
| CCC(=O)Nc1ccccc1N1CCN(S(C)(=O)=O)CC1 | – | -17.6% (inactive) |
| COc1ccc(-c2nc3c(c(SCC(=O)Nc4ccc(C(=O)O)cc4)n2)Cc2ccccc2O3)cc1 | – | -18.6% (inactive) |
| CSc1n[nH]c(=S)n1N | – | -2.16% (inactive) |
| Cc1cc(C)cc(NC(=O)C(c2ccccc2)N2CCN(CC(=O)N3CCCC3)CC2)c1 (stereo unspecified) | – | 4.68% (inactive) |
| CCCCN(C(=O)c1cccc(N2C(=O)c3ccccc3C2=O)c1)c1c(N)n(CCCC)c(=O)[nH]c1=O | – | -0.716% (inactive) |
| Cc1cccc(-n2cc(CN3CCN(C(=O)c4ncn[nH]4)CC3)c(-c3cccc(F)c3)n2)c1 | – | -0.232% (inactive) |
| COc1cccc(COC(=O)C2CCN(S(=O)(=O)c3ccc(Cl)cc3)CC2)c1OC | – | -13.8% (inactive) |
| CCOC(=O)C1(S(=O)(=O)c2ccc(Cl)cc2)CCN(Cc2ccccc2)CC1 | – | -27.7% (inactive) |
| O=C(COc1ccccc1)N1CCc2ccccc2C1 | – | -6.77% (inactive) |
| COc1cccc(-c2ccc3c(c2)N(Cc2ccccc2OC)C(=O)C(C)S3)c1 (stereo unspecified) | 25.9 µM (active) | – |
| CCOCCc1nn2c(=O)cc(COC(=O)CNC(=O)c3ccc(C(C)(C)C)cc3)nc2s1 | 16.4 µM (active) | – |
| NC(N)=N/N=C/c1ccc(OCc2ccc(Cl)cc2Cl)cc1 | 25.9 µM (active) | – |
